Measurements taken from PubChem BioAssay (EPA / NIEHS).
Where “and” joins values, the source holds several entries; their conditions need not be identical. Equal entries are not always repeated. Calls of active or inactive are those of the source. How the source made its calls: active means hit-call score of the fitted dose curve at least 0.9, where 1 is the maximum; inactive means score below 0.9.

The molecules below were run on Intercellular Adhesion Molecule 1 (ICAM1), ICAM1 (gene 3383) (assay: BSK_BF4T_ICAM1: BioMAP Diversity Plus: BF4T Assay for Intercellular Adhesion Molecule 1 (ICAM1) Biomarker Activity (AID 2284260)). Settings: primary human bronchial epithelial cells with fibroblasts.
Protocol: BSK_BF4T is a cell-based, multiplexed-readout assay that uses bronchial epithelial cells and dermal fibroblasts, a human vascular primary cell, with measurements taken at 24 hours after chemical dosing in a microplate: 96-well plate.BSK_BF4T_ICAM1 is an assay component measured in the BSK_BF4T assay. It measures ICAM-1 antibody related to regulation of gene expression using ELISA technology.Data from the assay component BSK_BF4T_ICAM1 was analyzed at the endpoint, BSK_BF4T_ICAM1, in the positive analysis fitting direction relative to DMSO as the negative control and baseline of activity. Using a type of binding reporter, gain or loss-of-signal activity can be used to understand protein changes. To generalize the intended target to other relatable targets, this assay endpoint is annotated to the 'cell adhesion molecules' intended target family, where the subfamily is 'Immunoglobulin CAM'.
The levels of cell surface (or secreted, indicated by the prefix "s") biomarker endpoints were measured by ELISA. Overt cytotoxicity to cells in confluent adherent cultures (all systems other than the BT system) was assessed by measuring total protein levels using sulforhodamine B (SRB) staining in parallel cultures at the time of biomarker measurements, indicated as SRB endpoints. For proliferation assays for adherent cell types, individual cell types are cultured at sub-confluence and relative cell numbers quantified by SRB staining at time points optimized for each system (48 h: 3C and CASM3C systems; 72 h: BT and HDF3CGF systems; 96 h: SAg system). SRB was performed by staining cells with 0.1% SRB after fixation with 10% TCA and reading wells at 560 nm.Viability and proliferation of PBMC (T cells) was quantified by Alamar Blue reduction for the SAg and BT systems. For PBMC viability (referred to as PBMC Cytotoxicity within the assay endpoint names), cells were plated (75,000/well in a 96-well plate) and then chemical samples added for 1 h before addition of activators, SEB and TSST-1 (20 ng/mL final concentration each). Cells were incubated for 90 h. Then, Alamar Blue (20 uL/well) (Invitrogen, Cat DAL1100) was added for 6 h, and the plates were read with a fluorescence microplate reader at 546/580 nm (excitation/emission). For PBMC proliferation, cells were plated and activated as above but incubated for only 16 h prior to addition of Alamar Blue. Plates were read after 6 h.
`FC(F)(F)C(F)(F)C(F)(F)C(F)(F)C(F)(F)C(F)(F)CC1CO1` (stereo not given) was tested, and the outcome was “inactive”.
For `C=CC(=O)OCC(F)(F)C(F)(F)C(F)(F)C(F)(F)C(F)(F)C(F)(F)C(F)(F)F`, the outcome was “inactive”.
For `FC(F)(F)C(F)(F)C(F)(F)C(F)(F)C(F)(F)C(F)(F)C(F)(F)C(F)(F)F`, the outcome was “inactive”.
`O=C(Cl)C(F)(F)C(F)(F)C(F)(F)C(F)(F)C(F)(F)C(F)(F)C(F)(F)C(F)(F)F` was tested, and the outcome was “inactive”.
In the case of `FC(F)(F)C(F)(F)C(F)(F)CI`, the outcome is reported as “inactive”.
For `COC(=O)CCC(F)(F)C(F)(F)C(F)(F)C(F)(F)F`, the outcome was “inactive”.
In the case of `FC(F)(Br)C(F)(F)C(F)(F)C(F)(F)C(F)(F)C(F)(F)Br`, the outcome is reported as “inactive”.
`O=C(O)C(F)(F)C(F)(F)OC(F)(F)F` was tested, and the outcome was “inactive”.
In the case of `O=S(=O)(OCCOC(F)(F)F)C(F)(F)F`, the outcome is reported as “inactive”.
For `CC(C)(C)C(=O)CC(=O)C(F)(F)C(F)(F)C(F)(F)F`, the outcome was “inactive”.
With `O=C(O)C(F)(OC(F)(F)C(F)(OC(F)(F)C(F)(F)C(F)(F)F)C(F)(F)F)C(F)(F)F` (stereo not given) the outcome was “inactive”.
`O=C(O)C=C(C(F)(F)F)C(F)(F)F` was tested, and the outcome was “inactive”.
`CCCCCCCCC(F)(F)C(F)(F)C(F)(F)C(F)(F)C(F)(F)C(F)(F)F` was tested, and the outcome was “inactive”.
`NC(=O)C(F)(F)C(F)(F)C(F)(F)C(F)(F)F` was tested, and the outcome was “inactive”.
For `C=C(C)C(=O)OCC(F)(F)C(F)(F)C(F)(F)F`, the outcome was “inactive”.
With `O=C(O)C(F)(F)C(F)(F)C(F)(F)C(F)(F)C(F)(F)C(F)(F)C(F)(F)C(F)(F)C(F)(F)C(F)(F)C(F)(F)C(F)(F)C(F)(F)F` the outcome was “inactive”.
With `C=C(C)C(=O)OCC(F)(F)C(F)(F)C(F)(F)C(F)(F)C(F)(F)C(F)(F)C(F)(F)F` the outcome was “inactive”.
For `C=CC(=O)OCC(F)(F)C(F)(F)C(F)(F)C(F)(F)COC(=O)C=C`, the AC50 was 9.07 µM (active) and 16.9 µM (active).
`OCC(F)(F)C(F)(F)C(F)(F)C(F)F` was tested, and the outcome was “inactive”.
For `FC(F)(F)C(F)(F)C(F)(F)C(F)(F)C(F)(F)C(F)(F)CCS`, the outcome was “inactive”.
`FC(F)(F)C(F)(F)C(F)(F)C(F)(F)C(F)(F)C(F)(F)C(F)(F)I` was tested, and the outcome was “inactive”.
In the case of `O=C(O)C(F)(F)C(F)(F)C(F)F`, the outcome is reported as “inactive”.
`FC(F)(F)C(F)(F)CNCC(F)(F)C(F)(F)F` was tested, and the outcome was “inactive”.
In the case of `OCC(F)(F)C(F)(F)C(F)(F)C(F)(F)C(F)(F)C(F)F`, the outcome is reported as “inactive”.
With `FC(F)(F)C(F)(F)C(F)(F)C(F)(F)C(F)(F)CCI` the outcome was “inactive”.
`FC(F)(F)C(F)(F)C(F)(F)N(C(F)(F)C(F)(F)C(F)(F)F)C(F)(F)C(F)(F)C(F)(F)F` was tested, and the outcome was “inactive”.
In the case of `OCCCC(F)(F)C(F)(F)C(F)(F)F`, the outcome is reported as “inactive”.
`C=CC(F)(F)C(F)(F)C(F)(F)C(F)(F)C(F)(F)C(F)(F)C(F)(F)C(F)(F)F` was tested, and the outcome was “inactive”.
In the case of `O=P(O)(O)OCCC(F)(F)C(F)(F)C(F)(F)C(F)(F)C(F)(F)C(F)(F)F`, the outcome is reported as “inactive”.
In the case of `O=S(=O)(O)C(F)(F)C(F)(F)C(F)(F)C(F)(F)C(F)(F)C(F)(F)C(F)(F)F`, the outcome is reported as “inactive”.
With `C=CC(F)(F)C(F)(F)C(F)(F)C(F)(F)C(F)(F)C(F)(F)C(F)(F)C(F)(F)C=C` the outcome was “inactive”.
For `Cc1ccc(S(=O)(=O)OCC(F)(F)C(F)(F)C(F)(F)C(F)(F)C(F)(F)C(F)F)cc1`, the outcome was “inactive”.
`O=C(O)C(F)(F)C(F)(F)C(F)(F)C(F)(F)F` was tested, and the outcome was “inactive”.
With `C=C(C)C(=O)OCCC(F)(F)C(F)(F)C(F)(F)C(F)(F)C(F)(C(F)(F)F)C(F)(F)F` the outcome was “inactive”.
With `O=C(O)C(F)(OC(F)(F)C(F)(OC(F)(F)C(F)(OC(F)(F)C(F)(F)C(F)(F)F)C(F)(F)F)C(F)(F)F)C(F)(F)F` (stereo not given) the outcome was “inactive”.
With `FC(F)(F)C(F)(F)C(F)(F)C(F)(F)C(F)(F)C(F)(F)C(F)(F)Br` the outcome was “inactive”.
`O=C(O)C(F)(F)C(F)(F)C(F)(F)F` was tested, and the outcome was “inactive”.
For `O=C(O)C(F)(F)C(F)(F)F`, the outcome was “inactive”.
`OCCCC(F)(F)C(F)(F)C(F)(F)C(F)(F)C(F)(F)C(F)(F)C(F)(F)F` was tested, and the AC50 was 23.7 µM (active) and 34 µM (active).
With `CCO[Si](CCC(F)(F)C(F)(F)C(F)(F)C(F)(F)C(F)(F)C(F)(F)F)(OCC)OCC` the outcome was “inactive”.
